Screening results (PubChem)
In the library only some 6.3% were active in any assay of this set; here they are far more common.
NADH enzymes: blocks coupling enzymes of NAD/NADH assays; coupled PK/LDH NADH assays, four targets; IC50, µM (doses to about 10 µM); 65,000 tested, 0.02% active; AID 774;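 active means single-dose screening hits from any of four coupled enzyme assays that gave an IC50 when retested across doses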;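 further: the DPM-DC format reads NADH fluorescence rather than 340 nm absorbance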
Autofluor 339: intrinsic fluorescence of library compounds, ex339/em460 – biochemical, MLSMR library, data from DPM-DC assay, artefact control, profiling panel; compound autofluorescence, ex339/em460 nm, NADH buffer; stronger effect = higher value; 1 = no-compound wells, NADH background; fluorescence fold increase at 10 µM; 65,000 tested, 5.5% active; AID 709;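 active means at 10 µM, mean starting fluorescence two-fold or more over control wells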;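 further: signal is the first read of a kinetic run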
Spn PMK inh: S. pneumoniae PMK inhibition; purified PMK, PK/LDH-coupled NADH absorbance 340 nm; inhibition, % at 10 µM; 65,000 tested, 0.49% active;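 active means top-ranked compounds by inhibition in the single 10 µM screen, taking a fixed number of the strongest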
Abs 340nm: compound absorbs light at 340 nm | compound absorbance at 340 nm, fold over control | fold change at 10 µM | 65,000 tested, under 10 active | AID 708;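 active means at 10 µM dose, initial 340 nm absorbance at least 2 fold that of control wells; inactive means change under 2 fold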;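 further: initial absorbance extrapolated from kinetic A340 decline of NADH oxidation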
Spn DPM-DC inh: S. pneumoniae DPM-DC inhibition; purified DPM-DC, PK/LDH coupled NADH fluorescence; calls only at 10 µM; 65,000 tested, 0.49% active;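 active means the 320 compounds with the highest percent inhibition in the single-dose primary screen, excluding strongly autofluorescent ones, cut at about 32% in these data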;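 further: kinetic rate of NADH fluorescence loss reporting ADP formed by the decarboxylase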
Spn MK inh: S. pneumoniae mevalonate kinase inhibition. purified MK, PK/LDH-coupled NADH absorbance 340 nm. inhibition, % at 10 µM. 65,000 tested, 0.48% active;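 active means ranked among the strongest by inhibition in the single 10 µM screen, a fixed top-ranked set picked for dose follow-up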
Large screens that a line does not name were inactive; [ ] = another dose, or the depositor's remark.

CCC1CCc2c(sc(NC(=O)c3ccoc3C)c2C(N)=O)C1 (configuration not stated)	Autofluor 339 2.1 (not shown: Spn DPM-DC inh)
CCCCn1c(=O)[nH]c(=O)c2c1nc(COC(=O)c1c(C)noc1C)n2CCC	none
CCOc1nc(-c2ccccc2)ccc1-c1noc(-c2ccc(OC)c(OC)c2)n1	Spn DPM-DC inh active[fluoresces]
CC(C)(C)OC(=O)N1CCCC1C(=O)NC(Cc1ccccc1)C(=O)O (configuration not stated)	none
COC(=O)C1CCC(C)(C(=O)Nc2ccccc2)C1(C)C (configuration not stated)	none
CCCc1nc(SCC(=O)c2ccc(OC)cc2)c2c(=O)n(C)c(=O)n(C)c2n1	none
Cc1nc(C)c(C(=O)C2=C(O)C(=O)N(CCCn3ccnc3)C2c2ccc(Cl)cc2)s1 (configuration not stated)	none
CCOC(=O)c1cnn2c(C(F)(F)F)cc(-c3ccco3)nc12	Autofluor 339 4.3 (not shown: Spn DPM-DC inh)
Cc1ccc(-n2c(O)c(/C=N/n3cnnc3)c3ccccc3c2=O)cc1	Autofluor 339 2.2 (not shown: Spn DPM-DC inh)
CCOCCCNC(=O)C1CCN(S(=O)(=O)CC)CC1	Spn PMK inh 25.0
Nc1nnc(-c2cc3ccccc3oc2=O)s1	Autofluor 339 3 (not shown: Spn DPM-DC inh)
COc1ccc(-c2nc3cccc(C)n3c2NCc2ccco2)cc1OC	Autofluor 339 5.1 (not shown: Spn DPM-DC inh)
CCNc1oc(-c2cccc3ccccc23)nc1C#N	Autofluor 339 2.13 (not shown: Spn DPM-DC inh)
O=C(O)CSc1nnc(Cn2cnc3ccccc32)n1CCc1ccccc1	none
CC1CCN(c2ccc(C(=O)O)cc2N)CC1	none
O=C(Nc1ccc(Cl)cc1C(=O)Nc1ccc(Br)cn1)c1ccco1	Autofluor 339 2.27
CCN=c1sc(C(=O)NCCc2ccccc2)cc(=O)n1CC	Spn PMK inh 25
CSc1nnc2c3c4c(sc3nc(-n3nc(C)cc3C)n12)COC(C)(C)C4	Autofluor 339 3
CC(CCc1ccccc1)NCC(O)c1ccc(O)c(C(N)=O)c1 (configuration not stated)	Autofluor 339 2.48 (not shown: Spn DPM-DC inh)
Cc1nc2oc(C(=O)c3ccccc3)c(N)c2c2c1COC(C)(C)C2	none
O=C(c1cccn2c(=O)c3ccccc3nc12)N1CCN(Cc2ccc3c(c2)OCO3)CC1	Autofluor 339 5 (not shown: Spn DPM-DC inh)
CCOc1cc(N2CCOCC2)c(OCC)cc1NC(=O)CN1CCc2ccccc2C1	Spn MK inh 73
Nc1cc(N)cc(-c2nc3ccccc3o2)c1	none
COc1cccc(-c2nnc(SCC(=O)Nc3ccc(S(N)(=O)=O)cc3)n2C)c1	none
Cc1ccc(C2C3CN(C(C)C)CC=C3C(C#N)=C(N)C2(C#N)C#N)cc1 (configuration not stated)	Autofluor 339 2.3, Spn DPM-DC inh active[fluoresces]
Cc1cc(C)c2c(n1)nn1c(C3CC3)cc(C(F)(F)F)nc21	none
CCOC(=O)c1cc2c(=O)n3cccc(C)c3nc2n(Cc2cccnc2)c1=N	Autofluor 339 2.25 (not shown: Spn DPM-DC inh)
O=c1c2cc3c(cc2[nH]c(=S)n1CCN1CCOCC1)OCO3	none
Cc1cccc(NS(=O)(=O)c2ccc(Oc3ccccc3)cc2)n1	Autofluor 339 2.9
CCCOc1ccccc1-c1nc2c([nH]1)c(=O)[nH]c(=O)n2C	Autofluor 339 3.7 (not shown: Spn DPM-DC inh)
Cc1cccc(N(C)c2cc(C)nc3nc(C)nn23)c1	none
Cc1cc(=O)oc2cc(OCC(=O)N3CCc4ccccc4C3)ccc12	none
CCOC(=O)C(NS(=O)(=O)c1ccc(Br)cc1)C(C)C (configuration not stated)	none
O=C(CN1CCN(c2ncccn2)CC1)NCCC1=CCCCC1	Spn MK inh 49
COc1cccc2sc(Nc3nnc(-c4ccccc4Cl)o3)nc12	none
COc1ccc(-c2ccc(-c3noc(-c4ccccc4)n3)c(OC)n2)cc1	Autofluor 339 3 (not shown: Spn DPM-DC inh)
COc1ccc2c(-c3ccccc3)cc(N3CCOCC3)nc2c1	Autofluor 339 2.9
O=C(Nc1nccs1)C1C2/C=C\CCCCC21 (configuration not stated)	none
C=CCn1cnc2c(c1=O)c1nc3ccccc3nc1n2/N=C/c1cc(OC)c(OC)c(OC)c1	none
COC(=O)c1c(NC(=O)c2ccc(Br)s2)sc2c1CCC2	none
COc1ccc(OC)c2c1CC(C)(C)NC2=O	Autofluor 339 2.1 (not shown: Spn DPM-DC inh)
O=C1CCCC2=C1C(c1cccs1)n1nc(SCc3ccccc3F)nc1N2 (configuration not stated)	Autofluor 339 2.2
COc1ccccc1-c1coc2c(CN3CCN(CCO)CC3)c(O)ccc2c1=O	Autofluor 339 3 (not shown: Spn DPM-DC inh)
O=C(O)c1cc(-c2ccncc2)nc2ccc(S(=O)(=O)N3CCOCC3)cc12	none
O=C(CSc1cccc2cccnc12)N1CCCC1	Autofluor 339 3.9 (not shown: Spn DPM-DC inh)
CC(C)(C)C(=O)N=C1SC2CS(=O)(=O)CC2N1c1ccc2c(c1)OCO2 (configuration not stated)	none
Cc1ccc2[nH]c(=O)c(CN(CC3CCCO3)C(=O)c3ccco3)cc2c1 (configuration not stated)	none
COc1c(Cl)ccc(Cl)c1C(=O)OCC(=O)O	none
CC(C)CCNC(=O)c1cnn2c(C(F)(F)F)cc(-c3ccco3)nc12	Autofluor 339 3
Cc1cc(-c2nc3ncccc3o2)ccc1NC(=O)CC(C)C	Autofluor 339 2.2 (not shown: Spn DPM-DC inh)
CCC1Sc2ccccc2N(CC(=O)NCCC(C)C)C1=O (configuration not stated)	none
CN1CCN(CCCNC(=O)Cn2ncc3c4ccccc4n(C)c3c2=O)CC1	none
CC1=C(C(=O)Nc2ccccc2)C(c2ccc(C)o2)n2c(s/c(=C\c3ccco3)c2=O)=N1 (configuration not stated)	none
O=C(Cn1cc2c(n1)CCCCC2)NCc1cccs1	none
CCS(=O)(=O)NCCc1csc(C)n1	Spn MK inh 77
CCCn1c(NC(=O)c2ccccc2)nc2ccccc21	none
COc1ccc(CNc2oc(-c3cccc4ccccc34)nc2C#N)cc1	Autofluor 339 3 (not shown: Spn DPM-DC inh)
COc1nc2c(C)cccc2cc1-c1noc(-c2ccco2)n1	none
O=c1oc2ccccc2n1CCn1c2ccccc2c2nc3ccccc3nc21	Spn PMK inh 9.0
Cc1cc(N2CCOCC2)n2nc(C)c(-c3ccccc3)c2n1	none
Cc1nnc2sc(-c3ccncc3)nn12	none
CC1(c2cccs2)CC(c2cccs2)=C(C#N)C(=O)N1 (configuration not stated)	none
CCOC(=O)c1c(NC(=O)c2cccs2)sc2c1CCC2	Autofluor 339 2.3 (not shown: Spn DPM-DC inh)
CC(C)OC(=O)c1c(NC(=O)c2cccs2)sc2c1CCCC2	Autofluor 339 2.2 (not shown: Spn DPM-DC inh)
CCCCc1cc2c(c(NC(=O)CC)n1)c(=O)oc1ccccc12	Autofluor 339 2.2
Cc1ccc(-c2nnc3sc(-c4ccncc4)nn23)cc1	none
O=C(c1ccccc1F)N(Cc1ccc(F)cc1)C1CCS(=O)(=O)C1 (configuration not stated)	none
Cn1c2ccccc2c2c(C(=O)NCC3CCCO3)cn(C3CCCC3)c(=O)c21 (configuration not stated)	Autofluor 339 2.1 (not shown: Spn DPM-DC inh)
S=c1[nH]nc(-c2ccncc2)n1Cc1ccccc1	none
